HT1080NT lethal – kills 2HG-producing HT-1080-NT fibrosarcoma cells | Potency, µM (top dose mostly 46.1 µM), inactives show at the highest dose activity, negative = less viability, usual class: cytotoxic | 360,000 compounds, 1.6% hits | HT-1080-NT fibrosarcoma viability, CellTiter-Glo ATP luminescence, 48 h;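 also: NT is the 2HG producing partner of a matched IDH1 knockdown line; potency is read from the fitted curve at half-maximal effect; 0% = DMSO-treated cells and -100% = media-only wells without cells; nearly all actives have a fitted effect of over 55% in size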
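750 cells/well, RPMI + 5% FBS; 2 h settle, compound pin-transfer, 48 h at 37 degrees C. CellTiter-Glo 10 min RT, luminescence. Normalized to DMSO and media-only wells.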
DT40 TDP1 no CPT – qHTS for Inhibitors of human tyrosyl-DNA phosphodiesterase 1 (TDP1): qHTS in cells in absence of CPT. DT40 Tdp1-/- hTDP1 cells, no CPT, ATP luminescence, 48 h. 420,000 compounds, 15% hits. Potency, µM (top dose mostly 46.2 µM), for inactives: at the top dose activity change, negative = growth inhibition, hits mostly inhibitors; also: potency is read from the fitted curve at half-maximal effect; nearly all actives have a fitted effect of over 55% in size
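Cells were dispensed at 400 per well, compounds added by pin tool, plates incubated ≥48 hr at 37 °C, then CellTiter-Glo added for 30 min at room temperature before luminescence reading. Line: DT40 Tdp1-/- complemented with hTDP1; camptothecin omitted.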
DT40 TDP1 CPT – DT40-hTDP1 cell growth loss with CPT; chicken DT40 Tdp1-/-;hTDP1 cells + 20 nM CPT, ATP luminescence, 48 h; Potency, µM (series often up to 46.2 µM), inactives show at the top dose activity change, negative = growth inhibition, usual class: inhibitors; 420,000 compounds, 12% hits; AID 686979; also: potency is read from the fitted curve at half-maximal effect; nearly all actives have a fitted effect of over 55% in size
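Chicken DT40 Tdp1-/- cells complemented with human TDP1, 400 cells/well, exposed to compounds plus 20 nM camptothecin for at least 48 h at 37 C; viability read as ATP content by CellTiter-Glo luminescence.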
HT1080 IDH1KD tx – HT-1080 IDH1 knockdown cell toxicity (counter line); HT-1080 IDH1 knockdown viability, ATP luminescence, 48 h; Potency, µM (highest dose often 46.1 µM), for the others: at the highest dose activity, negative = toxicity, hits mostly cytotoxic; 360,000 compounds, 2% hits; AID 686971;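 also: potency is read from the fitted curve at half-maximal effect; 0% = DMSO wells and -100% = cell-free medium wells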
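After a 2 h attachment period, IDH1KD HT-1080 cells took pin-transferred compound for 48 h at 37 °C; ATP-based luminescence after 10 min room-temperature reagent incubation reported viability.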
IL-1B inflam inh – blocks inflammasome-driven IL-1 beta release; 360,000 compounds, 4.7% hits; THP-1 LPS/ATP IL-1B secretion, AlphaLISA, 16 h; hits give low values; activity change, % at 57.5 µM; in the data active = activity change below about -50%; inconclusive = mostly about -30% to -49%
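THP-1 cells pretreated 1 hr with compounds (up to 57.5 uM final), then stimulated with LPS (250 ng/mL final) plus ATP (1.25 mM final); secreted IL-1B measured by AlphaLISA after 16 hr, decreased signal indicating inhibition.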
Starred values were filed as active, the others as inactive; ? = inconclusive; / = no result shown; [ ] = another dose, or the depositor's remark. Most compounds without a hit are left out; they make up all but 19% or so of the library. Unless noted, calls follow the shape of the dose curve; as a rule, active = well fitted curve in the direction sought with a large enough effect; inconclusive = small, poorly fitted or top-dose-only effect, or another doubt; inactive = no such curve, though single readings can be large; an effect the other way counts as inactive or inconclusive. Unless noted, % is scaled to controls: 0 for no effect and ±100 for the full control effect.

SMILES	HT1080NT lethal	DT40 TDP1 no CPT	DT40 TDP1 CPT	HT1080 IDH1KD tx	IL-1B inflam inh
CC(C)[C@H](CO)Nc1nc(Nc2cccc(Cl)c2)c2ncn(C(C)C)c2n1	/	9.44µM*	9.44µM*	/	/
Cc1cc(-c2nnn(CCCOC(C)(C)C)c2C)ccc1-c1cn(CCCOC(C)(C)C)nn1	-3.7%	6.51µM*	8.2µM*	7.8%	25.0
COc1cc(C[C@H](C)N)c(OC)cc1C	/	-18.9%[92.5 µM]	-15.1%[92.5 µM]	/	/
O=C(Nc1ccc(Cl)cc1)OC1CN2CCC1CC2 (configuration not stated)	-21.6%	-28.7%	-16.7%	-20.7%	-52.0*
Cc1ccc(Sc2ccc(C=C3C(=O)N(C)C(=O)N(C)C3=O)o2)cc1	25.2%	18.4µM*	18.4µM*	13.3%	-12.1
O=C(Nc1cccc(Cl)c1)OC1CN2CCC1CC2 (configuration not stated)	-0.8%	5.17µM*	5.17µM*	0.4%	?
CCc1ccc(CN2CCN(Cc3ccc(SC)cc3)CC2)cc1	?	20.6µM*	?	?	-90.6*
COc1ccc(CCNCc2ccc(Br)cc2)cc1OC	-25.2%	?	20.6µM*	-7.6%	-26.7
COc1ccc(C(SCC(NC(=O)OCc2ccccc2)C(=O)O)c2ccc(OC)cc2)cc1 (configuration not stated)	-3.9%	?	-7.1%	-14.1%	-5.7
O=C1NC(=O)N(c2ccccc2)C(=O)/C1=C\C=C\c1ccccc1	?	2.59µM*	2.06µM*	5.17µM*	-98.2*
CC(NC1CCCCC1)C(O)C12CC3CC(CC(C3)C1)C2 (configuration not stated)	?	16.4µM*	18.4µM*	?	-54.7*
N#CCCn1cc(C(=O)Nc2ccc(F)cc2)c(-c2ccccc2)n1	-0.7%	-12.2%	-8.4%	-0.8%	-3.0
Cc1cc(C)c(N)cc1C	21.8%	?	-12.3%	7.1%	4.0
Cc1ccc2c(c1)NP(=S)(Oc1ccccc1)N2 (configuration not stated)	10.7%	-13.4%	-10.9%	16.5%	-5.8
O=[N+]([O-])c1ccc(N2CCCCCC2)c2ncccc12	2.3%	19.3%	-1.9%	20.4%	18.3
O=C(C(=O)N1CCOCC1)c1cn(Cc2ccccc2)c2ccccc12	0.0%	4.7%	2.2%	13.3%	3.8
O=C(Nc1cc2c(cc1C(=O)c1ccc(Br)cc1)OCCO2)c1ccc(Cl)cc1	/	?	23.1µM*	/	/
CC(=O)N1Cc2cnnn2-c2ccccc2C1(C#N)Cc1ccccc1 (configuration not stated)	10.4%	-15.4%	-3.2%	-0.9%	5.4
O=C(Nc1ccc(Cl)cc1C(=O)c1ccccc1)c1ccc(Br)o1	-16.7%	?	-19.9%	?	-15.3
CN(C)CCN(C)CCc1ccc(Cl)c(Cl)c1	/	20.6µM*	16.4µM*	/	/
Oc1cc[c]([Hg][Cl])cc1	/	0.266µM*	0.299µM*	/	/
N#CC(O[C@@H]1OC(COC2OC(CO)C(O)C(O)[C@@H]2O)C(O)C(O)C1O)c1ccccc1 (some centres not stated)	/	-0.6%	-4.7%	/	/
CC(C)C[C@H]1CN(CCCC[C@H]2CNC(=O)C(=O)N2CCC2CCCCC2)C(=O)C(=O)N1CCC1CCCCC1	1.2%	20.6µM*	?	23.1µM*	7.8
CCC(=O)OC(Cc1ccccc1)(c1ccccc1)[C@H](C)CN(C)C (some centres not stated)	-0.8%	?	?	-8.2%	-6.6
Cc1ccc(NP(=O)(c2ccccc2)c2nc3ccccc3s2)cc1 (configuration not stated)	-4.6%	?	?	-5.9%	12.2
SMILES	HT1080NT lethal	DT40 TDP1 no CPT	DT40 TDP1 CPT	HT1080 IDH1KD tx	IL-1B inflam inh
Cc1ccc2c(CN3CC=C(c4ccccc4)CC3)cc(=O)oc2c1C	4.5%	23.1µM*	?	4.9%	0.7
CCCCC(=O)N/N=C/c1c(O)n(-c2cccc3ccccc23)c(=O)[nH]c1=O	-7.4%	-28.0%	4.7%	-5.7%	0.0
COc1ccc2c(c1)c(=O)c(C(=O)c1ccc(Cl)cc1)cn2CC(=O)Nc1ccc2c(c1)OCCO2	/	20.6µM*	18.4µM*	/	/
C=C(C)CN1CC[C@@]23c4c5ccc(O)c4O[C@H]2c2[nH]c4ccccc4c2C[C@]3(O)[C@@H]1C5	/	26.6µM*	-104.8%	/	/
Oc1cccc2nc3ccccc3nc12	-8.8%	?	?	-10.3%	-20.3
C=C(C)CC1(CC)C(=O)NC(=S)NC1=O	15.4%	?	8.5%	15.0%	-9.3
Cc1ccc(NC(=O)Cn2cc(C(=O)c3ccccc3)c3ccccc32)cc1	/	?	-91.6%	/	/
Cc1ccsc1C(=O)C1CCCN(Cc2cccn2-c2ccccn2)C1 (configuration not stated)	?	?	20.6µM*	?	-24.6
C[C@H]1CNCCc2ccc(Cl)cc21	/	-11.9%	-2.6%	/	/
O=C(Oc1ccccc1)N1CCC2(CC1)CN(C(c1ccccc1)c1ccccc1)C2	/	?	-12.2%	/	/
CC[C@H](OC(C)=O)C(C[C@H](C)N(C)C)(c1ccccc1)c1ccccc1	?	23.1µM*	?	?	/
COc1ccc(CN2CCN(C(=O)Cc3ccccc3)CC2)cc1Br	6.0%	-10.4%	-18.6%	8.8%	-19.7
O=c1oc2ccccc2c(O)c1C(c1ccccn1)c1c(O)c2ccccc2oc1=O	-1.9%	4.0%	-1.2%	0.2%	41.0
Cc1ccc(N2C(=O)NC(=O)/C(=C/c3ccoc3)C2=O)cc1	7.7%	?	-16.8%	4.2%	/
COC(=O)C1=C(c2ccc(Cl)c(C(F)(F)F)c2)C[C@@H]2CC[C@H]1N2C(=O)NCc1cc(C)oc1C(F)(F)F	-18.2%	20.6µM*	?	-28.3%	-29.4
O=C1NC[C@H](CCCCN2C[C@@H](Cc3ccccc3)N(CC3CCCCC3)C(=O)C2=O)N(CCC2CCCCC2)C1=O	-19.6%	13µM*	18.4µM*	-24.8%	-1.3
CCOC(=O)c1oc2ccc(S(=O)(=O)n3nc(-c4ccc(Br)cc4)cc3N)cc2c1C	/	11.6µM*	20.6µM*	/	/
COC(=O)C1=C(c2ccc(Cl)c(C(F)(F)F)c2)C[C@@H]2CC[C@H]1N2C(=O)N1CCC(O)(c2ccc(Cl)cc2)CC1	?	?	?	?	-82.6*
COC(=O)C1=C(c2ccc(Cl)c(C(F)(F)F)c2)C[C@@H]2CC[C@H]1N2C(=O)N1CCOCC1	0.0%	4.61µM*	6.51µM*	-6.1%	-1.1
CCN1C[C@]2(COC)CC[C@H](O)[C@@]34C5C[C@H]6[C@H](O)C5[C@](O)(C[C@H]6OC)[C@@H]([C@H](OC)C23)[C@@H]14 (some centres not stated)	-2.7%	0.3%	4.9%	1.7%	8.2
C[C@H](CO)N1C[C@H](C)[C@@H](CN(C)C(=O)Oc2ccc3ccccc3c2)OCc2cn(nn2)CCCC1=O	4.0%	-0.8%	-1.0%	8.8%	19.7
CC(NC(=O)Cc1cccc2ccccc12)C(=O)N1CCC(=O)CC1 (configuration not stated)	1.5%	-2.1%	-3.5%	0.4%	12.2
O=C(CN1CCCCC1)c1ccccc1Cl	0.1%	-7.4%	-13.2%	0.0%	12.2
CCN(CC)C(=O)c1ccc(NC(=O)c2cc(S(=O)(=O)N3CCCCCC3)ccc2OC)cc1	-12.2%	?	-29.9%	-11.8%	-2.0
COc1cc(C2C(C#N)=C(N)Oc3cc(O)ccc32)cc(OC)c1OC (configuration not stated)	0.562µM*	1.03µM*	1.03µM*	?	20.0

Screening data as filed in PubChem.
